The full list was thinned out, with hits kept by preference.
Tg IFNy HTS: T. gondii growth inhibition under IFN-gamma; 69,000 tested, 3.8% active; Toxoplasma gondii growth in IFN-gamma-treated host cells; active compounds read low; activity change, negative = inhibition, % (test concentration not listed); in the data active = activity change below about -70%, passing the limit was not always enough;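 also: host cells are HeLa cells infected with Toxoplasma gondii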
Starred values were filed as active, the others as inactive; i = inactive.

SMILES	Tg IFNy HTS
O=C(NCC(c1cccnc1)c1c[nH]c2ccccc12)Nc1cccc(Br)c1 (stereo unspecified)	191.0
Cc1ccc(C)c(NC(=O)c2ccc(-c3nc(CN4CCN(c5ccccc5)CC4)c(C)o3)cc2)c1	-40.1
COc1cccc(C(=O)NCCc2sc(-c3ccc(OC)c(OC)c3)nc2C)c1	i
Cc1oc(-c2ccc(OC(C)C)cc2)nc1Cn1nnc(C(=O)Nc2cccc(Cl)c2C)c1C	-118.5*
CC(CN(C)Cc1cc(F)ccc1O)N1CCOCC1 (stereo unspecified)	8.2
COc1ccccc1N(Cc1nc(-c2ccc(OC(C)C)cc2)oc1C)S(=O)(=O)c1cccs1	-30.2
Cc1cnc(N2CCC3(CCC(C(=O)NC(C)C)OC3)CC2)nc1 (stereo unspecified)	-0.5
Cc1cc(C)n(-c2ncnc3c2nnn3Cc2ccccc2Cl)n1	-56.0
COc1cc(C(=O)N2CCc3c([nH]c4ccccc34)C2c2ccc(SC)cc2)cc(OC)c1OC (stereo unspecified)	-60.1
CCC(CC)n1ncc(C)c1NC(=O)CCc1c(C)[nH]c2ccccc2c1=O	-16.6
CC1C(=O)N(C)CCN1C(=O)c1cn[nH]c1-c1cccc(F)c1 (stereo unspecified)	2.2
Cc1cc(C)cc(C(=O)Nc2ccc(-c3nc(Cn4nc(C)cc4C)c(C)o3)cc2)c1	-97.0*
CC(C)c1ccc(NC(=O)C2CC(=O)N(CCc3c[nH]c4ccc(Cl)cc34)C2)cc1 (stereo unspecified)	-69.8
Cc1ccc(-c2nc(CNC(=O)C3CCOC3)[nH]c2-c2ccccn2)cc1 (stereo unspecified)	-52.5
COc1ccc2[nH]cc(C3N4CC5(C)CN3CC(C)(C4)C5=O)c2c1 (stereo unspecified)	10.6
CCN(CC)c1ccc(C(=C2C=CC(=[N+](CC)CC)C=C2)c2ccccc2)cc1	-74.1*
COc1ccc(-c2noc(CC(=O)NCc3ccccc3)c2-c2ccc(OC)cc2)cc1	-62.1
COc1ccccc1C(CCNS(=O)(=O)c1ccccc1)c1ccc2c(c1)OCO2 (stereo unspecified)	-74.7*
N#Cc1c(Cl)cccc1Oc1ccc(-c2ccn[nH]2)cc1	-2.4
CC(=O)N1CCC2(CC1)CC(CC(=O)Nc1cccnc1)c1ccccc1O2 (stereo unspecified)	-4.7
Cc1[nH]n(-c2ccccc2)c(=O)c1C(=O)c1ccccc1	98.3
CN(C)C(=O)CN1CCOCC2(CCN(C(=O)Nc3ccc(Cl)cc3)CC2)C1	-0.1
CN(C)C(=O)[C@H]1CNC[C@@H]1c1ccnc(N2CCCCC2)n1	-1.7
C[C@]12CCC(=O)C=C1[C@@H]1C[C@@H]1[C@H]1[C@@H]3[C@@H]4C[C@@H]4[C@@]4(CCC(=O)O4)[C@@]3(C)CC[C@@H]12	-85.0*
CCc1cc(=O)[nH]c(NC2CCN(C(=O)N3c4ccccc4Sc4ccccc43)CC2)n1	-117.3*
SMILES	Tg IFNy HTS
COCc1cnc2n1CCN(C(=O)COc1ccccc1C)C2C (stereo unspecified)	4.2
COc1cccc2c1OCCCN(Cc1ncccc1C(=O)O)C2	5.4
Cc1ncc(CN2CCC(c3nn(C)c(=O)n3-c3ccccc3)CC2)s1	-6.0
O=C(C1CCCN(Cc2ccc(N3CCOCC3)c(F)c2)C1)N1CCCCCC1 (stereo unspecified)	-3.8
COc1ccc(CC2CN(C(=O)c3ccc4nc(C)[nH]c4c3)CCO2)cc1 (stereo unspecified)	-4.0
Cc1nnc(-c2ccccc2-c2cccc3ccnn23)s1	-40.5
CN1CCS(=O)(=O)[C@H]2CCN(C(=O)Nc3ccccc3)CC[C@@H]21	-1.7
Cc1ccc2cc(CN3CCN(CCn4cncn4)CC3)c(=O)[nH]c2c1	8.2
CCSc1nc(Cc2n[nH]c(Cc3ccccc3)n2)cs1	3.1
Cc1oc(C2CCN(C(=O)Nc3cccc(F)c3C)CC2)nc1C(=O)N(C)C	-79.4*
CCCCNS(=O)(=O)c1cc2c3c(c1)CCC(=O)N3CCC2	45.9
CN1C(=O)c2cc(NC(=O)c3ccc(C(F)(F)F)cc3)ccc2OC[C@H]2O[C@H](CC(=O)NCc3ccc4c(c3)OCO4)CC[C@H]21	-36.8
O=S(=O)(c1cccc(Cl)c1Cl)N1CCCC2(CCNC2)C1 (stereo unspecified)	1.3
CC(=O)N1CCn2c(COCc3ccccn3)cnc2C1C (stereo unspecified)	0.3
Cc1[nH]n(C(N)=S)c(=O)c1N=Nc1cc(-c2ccc(Br)cc2)[nH]n1	177.7
CCOCC(=O)N1C[C@@H]2COC[C@]2(COCC2CCOCC2)C1	0.4
O=C(NCc1cccs1)C1CCCN(C2CCN(Cc3ccncc3)CC2)C1 (stereo unspecified)	3.7
COCC1CN(C(=O)Cc2cccs2)Cc2cncn2C1 (stereo unspecified)	42.8
CC(C)N(CCc1ccccc1)C(=O)C1CCOC1 (stereo unspecified)	-10.0
CO[C@@H]1CN(C)C(=O)c2cc(NC(=O)c3ccc(Oc4ccccc4)cc3)ccc2OC[C@@H](C)NC[C@H]1C	-119.2*
Cl/C(=C\n1cncn1)c1ccc(Cl)cc1Cl	-58.9
COCCN1C(=O)CCc2cc(NS(=O)(=O)c3ccc(OC)c(Cl)c3)ccc21	-5.0
CCN1CCN(C(=O)c2ccccc2N(C)S(C)(=O)=O)CC1	0.7
COc1ccc(S(=O)(=O)N(C)C[C@H]2Oc3ccc(NC(=O)Nc4ccc(C(F)(F)F)cc4)cc3C(=O)N([C@H](C)CO)C[C@@H]2C)cc1	-42.0
